Reference: PubChem BioAssay (NCI)
Compounds without any hit were thinned out: in the full panel of roughly 83,000, 20% have a hit.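 Compound tested at a single concentration for 48 hours in 96-well plates; a percent growth value below 10 was scored as active.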 Activity calls are given as the source filed them.

Tests used:
Assay in all cases: NCI-60 one-dose screen, 48 h (100 = growth as untreated, 0 = no growth, -100 = all killed)
[1] = system: NCI-H226 lung; conditions: 10 µM
[2] = system: NCI-H322M lung; conditions: 10 µM
[3] = system: HOP-62 NSCLC; conditions: 10 µM
[4] = system: NCI-H460 lung; conditions: 10 µM
[5] = system: A549/ATCC NSCLC; conditions: 10 µM
[6] = system: COLO 205 colon; conditions: 10 µM
[7] = system: DU-145 prostate; conditions: 10 µM
[8] = system: K-562 leukemia; conditions: 10 µM
[9] = system: SF-539 CNS; conditions: 10 µM
[10] = system: M14 melanoma; conditions: 10 µM
[11] = system: HCT-15 colon; conditions: 10 µM
[12] = system: HT29 colon; conditions: 10 µM
[13] = system: SNB-75 CNS; conditions: 10 µM
[14] = system: U251 CNS; conditions: 10 µM
[15] = system: LOX IMVI melanoma; conditions: 10 µM
[16] = system: MOLT-4 leukemia; conditions: 10 µM
[17] = system: SR leukemia; conditions: 10 µM
[18] = system: RPMI-8226 leukemia; conditions: 10 µM
[19] = system: SK-OV-3 ovarian; conditions: 10 µM
[20] = system: MDA-MB-468 breast; conditions: 10 µM unless noted

Measured: growth

COc1ccc(NCc2cn(-c3ccc(C(=O)O)cc3)nc2-c2ccc(F)cc2)cc1C(F)(F)F
inactive: [1] 66.3% | [2] 62% | [3] 66.3% | [4] 37.2% | [5] 35.8% | [6] 71.2% | [7] 69.3% | [8] 41.3% | [9] 53.9% | [10] 51.5% | [11] 43.7% | [12] 51% | [13] 79.1% | [14] 29.5% | [15] 43.8% | [16] 40.7% | [17] 50.7% | [18] 37.6% | [19] 112% | [20] 65.1%

COc1ccc(OC)c(-n2cc(C#N)c(N)c2C(=O)c2ccc(Cl)cc2Cl)c1
inactive: [1] 51.3% | [2] 76.8% | [3] 49.3% | [4] 32.9% | [5] 51.9% | [6] 32.6% | [7] 65.6% | [8] 14.1% | [9] 25.6% | [10] 23.5% | [11] 21.6% | [14] 24.6% | [15] 48.2% | [16] 29.8% | [17] 13.7% | [18] 39% | [19] 49.7% | [20] 19.8%
active: [12] 4.43% | [13] -7.62%

C#C[C@]1(O)CC[C@H]2[C@@H]3CC=C4c5sc(Nc6ccc(N(C)C)cc6)nc5CC[C@]4(C)[C@H]3CC[C@@]21C
inactive: [2] 42.5% | [3] 10.7% | [5] 20.5% | [13] 33.8%
active: [1] -43.2% | [4] 7.37% | [6] -28.6% | [7] -8.05% | [8] 4% | [9] -75.7% | [10] -12.3% | [11] -37.5% | [12] -53.5% | [14] -75% | [15] -80.3% | [16] -6.03% | [17] 9.05% | [18] -42% | [19] -39.5% | [20] -56.3%

COc1ccc(-n2c(SCC(=O)NNS(=O)(=O)c3ccccc3)nc3ccc(Cl)cc3c2=O)cc1
inactive: [1] 91% | [2] 98.1% | [3] 96.6% | [4] 115% | [5] 106% | [6] 120% | [7] 113% | [8] 99.5% | [9] 97.6% | [10] 104% | [11] 92% | [12] 114% | [13] 98.7% | [14] 101% | [15] 87.2% | [16] 93.4% | [17] 78.9% | [18] 99% | [19] 66.1% | [20] 102%

Cc1ccc(-c2nc(C#N)c(S(=O)(=O)N3CCN(S(C)(=O)=O)CC3)o2)cc1
active: [6] -69.3% | [8] 6.88% | [11] -74.5% | [12] -6.5% | [15] -88.6% | [16] 0.383% | [17] 1.13% | [18] 4.64% | [20] -68.5%
inactive: [1] 85.6% | [2] 98.8% | [3] 95.6% | [4] 79.9% | [5] 92.9% | [7] 68.7% | [9] 40.3% | [10] 22.6% | [13] 107% | [14] 78.7% | [19] 105%

Fc1ccc(/C=C/c2nc3ccccc3n3c(-c4ccc(Cl)cc4)nnc23)cc1
active: [15] -89.2% | [16] 2.97% | [17] -3.04% | [20] -2.32%
inactive: [1] 77.4% | [2] 89.6% | [3] 107% | [4] 59.6% | [5] 82% | [6] 67.8% | [7] 68% | [8] 10% | [9] 85.5% | [10] 63.8% | [11] 24% | [12] 59.5% | [13] 86.8% | [14] 73% | [18] 53.5% | [19] 104%

COc1cc2oc(-c3cccc(C(=O)Nc4ccc(Cl)cc4)c3)cc(=O)c2c(OCCNC(=O)[C@@H](N)CO)c1OC
active: [8] -53.3% | [10] -81.8% | [14] -82.6% | [15] -79.1% | [16] -40.4% | [17] -38.1% | [18] -23.4% | [20] -85.6%
inactive: [1] 95.1% | [2] 55.3% | [3] 87.6% | [4] 40.2% | [5] 102% | [6] 40.9% | [7] 77% | [9] 23.9% | [11] 83% | [12] 37.3% | [13] 121% | [19] 115%
